Test [1] has as its target Cytochrome P450 2C19 (Homo sapiens) (UniProt P33261). Kind of test: Cytochrome P450 Family 2 Subfamily C Member 19 (CYP2C19) small molecule antagonists: luciferase reporter qHTS assay (AID 1671197). Also: nearly all actives have a fitted effect of over 65% in size. Also: potency is read from the fitted curve at half-maximal effect. A digest of the protocol: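 Inhibition of CYP2C19 was scored from loss of luminescence in a P450-Glo proluciferin substrate assay, NADPH-started and run 1 h at 37C, with ketoconazole as positive control.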

For test [2], the target named is Cytochrome P450 1A2 (Homo sapiens) (UniProt P05177). The experiment in a line: Cytochrome P450 Family 1 Subfamily A Member 2 (CYP1A2) small molecule antagonists: luciferase reporter qHTS assay (AID 1671199). Also: nearly all actives have a fitted effect of over 50% in size. Also: potency is read from the fitted curve at half-maximal effect. A digest of the protocol: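 Inhibition of CYP1A2 conversion of proluciferin to luciferin, detected by luminescence. Reaction run 1 h at room temperature with NADPH regeneration after brief compound preincubation.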

Test [3] addresses Voltage-gated inwardly rectifying potassium channel KCNH2 (Homo sapiens) (UniProt Q12809). Kind of test: Human Ether-a-go-go-Related Gene (hERG) channel small molecule antagonists: fluorescence cell-based qHTS assay (AID 1671200).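 Also: hERG-expressing U2OS cells given a thallium stimulus after FluxOR II dye loading; series mostly up to about 77 µM; nearly all actives have a fitted effect of over 50% in size.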 A digest of the protocol: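 U2OS cells expressing the channel were plated at 1000 cells/well, incubated overnight at 37 C, then loaded with FluxOR II thallium-sensitive dye for 1 h at room temperature in the dark, with a further 10 min at room temperature before stimulation.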

In test [4] the target is Cytochrome P450 2C9 (Homo sapiens) (UniProt P11712). Kind of test: Cytochrome P450 Family 2 Subfamily C Member 9 (CYP2C9) small molecule antagonists: luciferase reporter qHTS assay (AID 1671198). Also: nearly all actives have a fitted effect of over 50% in size. Also: potency is read from the fitted curve at half-maximal effect. A digest of the protocol: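 CYP2C9 activity was measured with a P450-Glo proluciferin substrate. Enzyme–substrate mix was held with compound for 10 min at room temperature, then NADPH regeneration solution was added for 1 h at 37C. Luciferin product was read as luminescence.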

Test [5] has as its target Cytochrome P450 3A4 (Homo sapiens) (UniProt P08684). Kind of test: Cytochrome P450 Family 3 Subfamily A Member 4 (CYP3A4) small molecule antagonists: luciferase reporter qHTS assay (AID 1671201). Also: nearly all actives have a fitted effect of over 50% in size. Also: potency is read from the fitted curve at half-maximal effect. A digest of the protocol: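 P450-Glo CYP3A4 system with proluciferin substrate; compounds preincubated 10 min RT with enzyme-substrate mix, then NADPH regeneration added for 1 h RT. Detection reagent 20 min, luminescence read as relative luminescence units.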

Where “and” joins values, the source holds several entries; their conditions need not be identical. Identical values can stand only once. Results filed as inconclusive are left out. Where a structure was tested more than once in an assay, its records may differ in their call. Calls of active or inactive are those of the source. Calls follow the shape of the dose curve; as a rule, active = well fitted curve in the direction sought with a large enough effect in the repeat runs; inconclusive = weak or mixed curves; inactive = no such curve, though single readings can be large; an effect the other way counts as inactive or inconclusive.

Sequence of Cytochrome P450 3A4 (Homo sapiens) (P08684 whole entry, looked up): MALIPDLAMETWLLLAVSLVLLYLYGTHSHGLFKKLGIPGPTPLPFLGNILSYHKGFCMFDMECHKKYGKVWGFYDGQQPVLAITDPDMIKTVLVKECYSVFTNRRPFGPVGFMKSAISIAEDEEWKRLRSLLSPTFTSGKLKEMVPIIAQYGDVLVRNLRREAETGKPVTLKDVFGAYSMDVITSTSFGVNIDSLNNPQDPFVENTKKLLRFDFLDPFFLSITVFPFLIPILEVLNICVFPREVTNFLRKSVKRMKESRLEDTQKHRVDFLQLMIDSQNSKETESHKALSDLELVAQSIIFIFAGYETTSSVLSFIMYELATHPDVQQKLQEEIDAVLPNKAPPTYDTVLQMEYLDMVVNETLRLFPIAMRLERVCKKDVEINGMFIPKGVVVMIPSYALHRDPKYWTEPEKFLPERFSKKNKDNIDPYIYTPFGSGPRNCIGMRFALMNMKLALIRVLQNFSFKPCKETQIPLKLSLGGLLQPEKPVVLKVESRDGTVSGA
Sequence of Cytochrome P450 1A2 (Homo sapiens) (P05177 whole entry, looked up): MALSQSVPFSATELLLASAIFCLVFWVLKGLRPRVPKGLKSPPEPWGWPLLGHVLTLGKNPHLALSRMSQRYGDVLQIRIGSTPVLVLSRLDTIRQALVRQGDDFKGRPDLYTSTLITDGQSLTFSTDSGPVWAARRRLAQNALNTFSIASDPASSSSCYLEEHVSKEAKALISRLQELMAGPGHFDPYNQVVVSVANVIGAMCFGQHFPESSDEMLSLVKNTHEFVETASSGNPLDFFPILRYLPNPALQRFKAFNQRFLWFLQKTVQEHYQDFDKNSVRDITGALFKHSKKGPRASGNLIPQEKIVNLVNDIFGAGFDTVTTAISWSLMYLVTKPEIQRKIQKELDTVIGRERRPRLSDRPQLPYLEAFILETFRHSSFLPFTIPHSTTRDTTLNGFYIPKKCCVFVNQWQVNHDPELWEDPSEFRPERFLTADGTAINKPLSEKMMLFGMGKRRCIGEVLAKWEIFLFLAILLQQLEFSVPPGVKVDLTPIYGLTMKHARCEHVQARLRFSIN
Sequence of Voltage-gated inwardly rectifying potassium channel KCNH2 (Homo sapiens) (Q12809 whole entry, looked up): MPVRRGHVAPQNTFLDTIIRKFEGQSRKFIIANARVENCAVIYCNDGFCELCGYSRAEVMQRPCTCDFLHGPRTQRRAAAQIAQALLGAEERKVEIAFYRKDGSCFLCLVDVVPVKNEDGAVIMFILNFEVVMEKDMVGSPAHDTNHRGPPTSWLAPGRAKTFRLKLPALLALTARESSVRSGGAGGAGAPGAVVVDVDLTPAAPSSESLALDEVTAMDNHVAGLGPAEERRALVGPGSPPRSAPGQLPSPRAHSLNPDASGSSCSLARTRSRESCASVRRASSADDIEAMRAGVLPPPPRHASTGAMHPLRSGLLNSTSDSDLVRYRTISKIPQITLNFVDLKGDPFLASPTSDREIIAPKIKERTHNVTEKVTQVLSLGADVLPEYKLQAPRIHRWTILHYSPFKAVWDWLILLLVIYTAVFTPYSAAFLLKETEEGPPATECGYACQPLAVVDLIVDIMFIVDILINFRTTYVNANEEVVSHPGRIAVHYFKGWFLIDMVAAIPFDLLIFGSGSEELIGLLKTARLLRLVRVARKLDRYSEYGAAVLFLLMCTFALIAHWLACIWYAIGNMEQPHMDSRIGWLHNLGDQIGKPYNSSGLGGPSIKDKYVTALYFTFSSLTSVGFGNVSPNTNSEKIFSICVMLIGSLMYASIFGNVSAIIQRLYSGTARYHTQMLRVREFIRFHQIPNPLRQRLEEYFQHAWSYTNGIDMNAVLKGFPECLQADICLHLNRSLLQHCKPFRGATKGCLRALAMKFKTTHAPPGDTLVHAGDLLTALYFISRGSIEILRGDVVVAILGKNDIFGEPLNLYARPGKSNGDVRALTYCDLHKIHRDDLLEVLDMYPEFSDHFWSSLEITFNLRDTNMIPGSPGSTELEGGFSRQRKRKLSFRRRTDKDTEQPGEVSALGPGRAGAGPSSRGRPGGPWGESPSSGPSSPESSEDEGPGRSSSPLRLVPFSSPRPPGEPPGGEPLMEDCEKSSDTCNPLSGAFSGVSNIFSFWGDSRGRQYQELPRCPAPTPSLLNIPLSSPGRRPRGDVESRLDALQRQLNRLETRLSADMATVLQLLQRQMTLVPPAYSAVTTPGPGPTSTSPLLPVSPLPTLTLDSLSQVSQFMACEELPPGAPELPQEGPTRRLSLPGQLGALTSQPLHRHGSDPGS
Sequence of Cytochrome P450 2C9 (Homo sapiens) (P11712 whole entry, looked up): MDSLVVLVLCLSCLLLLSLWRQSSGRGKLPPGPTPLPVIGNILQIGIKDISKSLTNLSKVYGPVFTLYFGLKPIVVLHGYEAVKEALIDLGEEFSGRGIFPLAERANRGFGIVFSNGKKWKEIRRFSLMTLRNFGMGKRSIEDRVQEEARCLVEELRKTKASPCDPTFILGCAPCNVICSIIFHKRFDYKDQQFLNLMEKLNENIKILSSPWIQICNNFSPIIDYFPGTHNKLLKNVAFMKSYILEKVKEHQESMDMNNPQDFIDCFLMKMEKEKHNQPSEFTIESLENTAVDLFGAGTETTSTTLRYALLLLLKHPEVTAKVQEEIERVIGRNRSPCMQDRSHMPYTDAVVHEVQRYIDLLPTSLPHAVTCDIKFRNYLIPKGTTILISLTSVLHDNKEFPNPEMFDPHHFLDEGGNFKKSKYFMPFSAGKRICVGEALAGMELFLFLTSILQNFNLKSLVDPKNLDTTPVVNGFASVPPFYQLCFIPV
Sequence of Cytochrome P450 2C19 (Homo sapiens) (P33261 whole entry, looked up): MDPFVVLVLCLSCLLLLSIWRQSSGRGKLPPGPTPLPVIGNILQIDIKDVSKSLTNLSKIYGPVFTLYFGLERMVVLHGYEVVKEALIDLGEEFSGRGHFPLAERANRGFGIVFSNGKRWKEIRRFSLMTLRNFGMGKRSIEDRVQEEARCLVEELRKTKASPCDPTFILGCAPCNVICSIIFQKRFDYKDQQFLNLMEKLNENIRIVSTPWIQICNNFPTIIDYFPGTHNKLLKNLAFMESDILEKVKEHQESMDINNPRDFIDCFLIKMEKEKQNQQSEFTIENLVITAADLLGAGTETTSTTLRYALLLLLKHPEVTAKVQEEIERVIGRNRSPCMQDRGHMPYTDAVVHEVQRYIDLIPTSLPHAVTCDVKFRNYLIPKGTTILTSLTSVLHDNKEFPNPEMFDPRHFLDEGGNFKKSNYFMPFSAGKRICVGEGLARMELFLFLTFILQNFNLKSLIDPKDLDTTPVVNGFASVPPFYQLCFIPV

On to `C/C=C(C)/C=C/C=C(C)C`, for which the Potency in test [1] is 70.2 µM (active) and 79.6 µM (active); in test [2] it was 39.9 µM (active). The Potency result in test [3] was “inactive”.
`CCCCC(CC)C(=O)OCCOCCOCCOC(=O)C(CC)CCCC` (stereo not given): the Potency was 40.4 µM (active) and 17.8 µM (active) in test [1]; 25.5 µM (active) and 7.96 µM (active) in test [4]. Further, in test [3], the Potency result is “inactive”.
Regarding `CCCCOCCO`, the Potency result in test [1], in test [4], in test [3] and in test [5] was “inactive” in each case.
For `CCOC(=O)C1OC1c1ccccc1` (stereo not given), the Potency is 36.3 µM (active) in test [1]; 32.4 µM (active) and 22.4 µM (active) in test [2]. Also, in test [5], the Potency entry was “inactive”.
As for `O=Nc1ccc(O)cc1`, the Potency was 17.4 µM (active) in test [1]; 31 µM (active) and 39.9 µM (active) in test [2]. In addition, the Potency entry in test [3] and in test [5] was “inactive” in each case.
Take `Cc1ccc(N)c(S(=O)(=O)O)c1`: the Potency in test [1] was 71.9 µM (active) and inactive; in test [4], 45.4 µM (active). Further, the Potency entry in test [3] was “inactive”.
Regarding `CC(C)(CO)COC(=O)C(C)(C)CO`, the Potency in test [1] was 8.94 µM (active) and 39.9 µM (active). Also, the Potency result in test [2] and in test [5] was “inactive” each time.
`C[C@@H](O)[C@H]1C(=O)N2C(C(=O)O)=C(S[C@@H]3CN[C@H](C(=O)N(C)C)C3)[C@H](C)[C@H]12`: the Potency result in test [1], in test [3] and in test [5] was “inactive” throughout. In test [2], the Potency is 15.5 µM (active) and inactive.
For the compound `CC1=C(/C=C/C(C)=C/C=C/C(C)=C/CO)C(C)(C)CCC1`, the Potency in test [1] was 50.9 µM (active) and 37.5 µM (active); in test [4], 64.1 µM (active) and 37.5 µM (active); in test [2], 20.3 µM (active); in test [5], 18.1 µM (active) and 11.9 µM (active).
With `CN(C)c1ccc(C(=N)c2ccc(N(C)C)cc2)cc1`, the Potency in test [1] was 5.57 µM (active) and 15.3 µM (active); in test [2] it was 17.6 µM (active) and 21.6 µM (active); in test [5] it was 39.4 µM (active). Further, the Potency result in test [4] was “inactive”.
For `OC1CCCC1`, the Potency entry in test [1], in test [4], in test [2] and in test [5] was “inactive” in each case.
For the compound `CC1COc2ccccc2N1C(=O)C(Cl)Cl` (stereo not given), the Potency in test [1] is 7.09 µM (active) and 6.32 µM (active); in test [4] it was 15.9 µM (active) and 28.2 µM (active); in test [2], 79.5 µM (active) and inactive. Moreover, the Potency result in test [5] was “inactive”.
Take `Clc1cc(Cl)c(Cl)cc1Cl`: the Potency entry in test [1], in test [4] and in test [5] was “inactive” each time.
For `C=C(C)C(=O)OCCCCCC`, the Potency result in test [1], in test [4], in test [2] and in test [5] was “inactive” in each case.
With `O=C1N=C(O)CN1/N=C/c1ccc(-c2ccc([N+](=O)[O-])cc2)o1`, in test [3], the Potency entry is “inactive”.
Consider `OCC1CCCO1` (stereo not given), for which the Potency in test [1] was 40.7 µM (active) and inactive. For the same compound, the Potency result in test [2] and in test [3] was “inactive” in each case.
Take `S=c1nc[nH]c2nc[nH]c12`: the Potency in test [1] was 69.2 µM (active) and 30.9 µM (active); in test [4] it was 34.7 µM (active). Besides, the Potency entry in test [2] and in test [5] was “inactive” throughout.
On to `CCCCCCC(C)(C)S`, for which the Potency was 22.6 µM (active) and inactive in test [1]; 32 µM (active) and inactive in test [4]. Besides, the Potency entry in test [3] and in test [5] was “inactive” throughout.
`ClC1=C(Cl)C(Cl)(Cl)C(Cl)=C1Cl`: the Potency entry in test [1] and in test [2] was “inactive” in each case.
Regarding `COCC(C)O` (stereo not given), the Potency entry in test [1], in test [4], in test [2] and in test [5] was “inactive” in each case.
Turning to `C=C1CC[C@H](O)CC1=C/C=C1\CCC[C@]2(C)[C@@H]([C@H](C)/C=C/[C@H](C)C(C)C)CC[C@@H]12`, the Potency in test [1] was 35.3 µM (active) and 25.2 µM (active). In addition, the Potency entry in test [3] was “inactive”.
For the compound `CC(=O)Nc1ccc(C(=O)O)cc1`, the Potency result in test [1], in test [4], in test [2] and in test [5] was “inactive” each time.
As to `COC(=O)Nc1nc2ccc(Sc3ccccc3)cc2[nH]1`, the Potency in test [1] was 25.2 µM (active) and inactive; in test [2], 12.6 µM (active). In addition, the Potency entry in test [3] was “inactive”.
Take `CS(=O)(=O)Nc1ccc([N+](=O)[O-])cc1Oc1ccccc1`: the Potency entry in test [3] was “inactive”.
As for `O=S(=O)(O)CCS`, the Potency entry in test [1], in test [2], in test [3] and in test [5] was “inactive” each time.
In the case of `Cn1c([N+](=O)[O-])cnc1COC(N)=O`, the Potency result in test [1], in test [4], in test [2] and in test [5] was “inactive” throughout.
Take `O=[N+]([O-])C(CO)(CO)CO`: the Potency in test [1] was 69.9 µM (active) and inactive; in test [4], 79.6 µM (active). The Potency entry in test [2] and in test [5] was “inactive” throughout.
On to `COC(=O)c1ccccc1O`, for which the Potency in test [1] is 35.7 µM (active) and inactive; in test [2] it was 6.35 µM (active). Further, the Potency entry in test [4] and in test [5] was “inactive” each time.
With `CNC[C@H](O)[C@@H](O)[C@H](O)[C@H](O)CO`, the Potency entry in test [1], in test [2], in test [3] and in test [5] was “inactive” throughout.
As for `C=C(C)C(=O)OCC(CC)(COC(=O)C(=C)C)COC(=O)C(=C)C`, the Potency in test [1] is 3.62 µM (active) and 3.49 µM (active); in test [4] it was 14.4 µM (active) and 15.6 µM (active); in test [2], 32.2 µM (active) and 27.8 µM (active). Moreover, the Potency entry in test [5] was “inactive”.
On to `Oc1ccc2ccccc2c1`, for which the Potency entry in test [3] was “inactive”.
For the compound `Nc1nc2ncc(CNc3ccc(C(=O)N[C@@H](CCC(=O)O)C(=O)O)cc3)nc2c(=O)[nH]1`, in test [1], the Potency was 56.4 µM (active) and inactive. Besides, the Potency result in test [4] and in test [5] was “inactive” in each case.
For `NCCc1ccc(O)c(O)c1`, the Potency in test [1] was 71.2 µM (active) and inactive. Besides, the Potency result in test [4], in test [3] and in test [5] was “inactive” in each case.

The values are drawn from PubChem BioAssay (Tox21).
